The results in this text go back to PubChem BioAssay (Tox21).

Results filed as inconclusive are left out. The source made the active and inactive calls. Unless noted, calls come from the whole dose curve; as a rule, active = well fitted curve in the direction sought with a large enough effect in the repeat runs; inconclusive = weak or mixed curves; inactive = no such curve, though single readings can be large; an effect the other way counts as inactive or inconclusive. Residues, ends and D or L forms follow the SMILES beside them.

Assay [1] in a line: qHTS assay to identify small molecule antagonists of the glucocorticoid receptor (GR) signaling pathway - cell viability counter screen (AID 720693). Note: nearly all actives have a fitted effect of over 55% in size.
Assay [2] is described as follows: qHTS assay for identifying genotoxic compounds that show differential cytotoxicity against isogenic chicken DT40 cell lines with known DNA damage response pathways - wild type cell line (AID 743012). Note: nearly all actives have a fitted effect of over 60% in size. Note: potency is the fitted concentration of half-maximal effect. The essentials: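 Luminescent ATP viability signal (CellTiter-Glo, 30 min RT) recorded after wild type DT40 cells were incubated with compounds for 40 h at 37 C/5% CO2.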
A general note: In qHTS, concentration-response curves come from the screen itself.

Assay [3] in a line: qHTS assay for identifying genotoxic compounds that show differential cytotoxicity against isogenic chicken DT40 cell lines with known DNA damage response pathways - Rad54/Ku70 mutant cell line (AID 743015). Note: nearly all actives have a fitted effect of over 60% in size. Note: potency is the fitted concentration of half-maximal effect.
The nature of assay [4]: qHTS assay to identify small molecule antagonists of the androgen receptor (AR) signaling pathway - cell viability counter screen (AID 743033; note: nearly all actives have a fitted effect of over 45% in size).
Assay [5] can be described thus: qHTS assay to identify small molecule antagonists of the androgen receptor (AR) signaling pathway using the MDA cell line - cell viability counter screen (AID 743041; note: nearly all actives have a fitted effect of over 45% in size). The essentials:
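Compound exposure lasted 16 h at 37C in MDA-kb2 AR-luc cells stimulated with R1881. Protease-based CellTiter-Fluor reagent was applied for the final 30 min and fluorescence measured.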

The nature of assay [6]: qHTS assay to identify small molecule antagonists of the thyroid receptor (TR) signaling pathway (AID 743065). Note: series mostly up to about 70 µM; nearly all actives have a fitted effect of over 55% in size. The essentials: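 GH3.TRE-Luc rat pituitary cells (two TREs driving luciferase) were dosed with compound, then stimulated with 1 nM T3 (final) for 23.5 h at 37 C. ONE-Glo luminescence was the read-out, with CellTiter-Fluor fluorescence as the cytotoxicity counter-screen.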

Assay [7] deals with thyroid hormone receptor (rat, GH3 cells). The assay is described as follows: qHTS assay to identify small molecule agonists of the thyroid receptor (TR) signaling pathway (AID 743066; calls by dose curve).
Assay [8] concerns the target Estrogen receptor (Homo sapiens) (UniProt P03372). As to the kind of experiment: qHTS assay to identify small molecule antagonists of the estrogen receptor alpha (ER-alpha) signaling pathway (AID 743069; active = well fitted curve in the direction sought with a large enough effect in the signal ratio in the repeat runs, not every such curve was filed as active; the % refers to the signal ratio). The essentials: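 In this cell-based reporter format, GripTite HEK293 cells harbouring ER-alpha-UAS-bla were grown overnight with 2% charcoal-stripped FBS, dosed with DMSO-dissolved compounds, then challenged with 17beta-estradiol. After 18 hr at 37C, beta-lactamase activity was detected by FRET fluorescence.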

The nature of assay [9]: qHTS assay to identify small molecule antagonists of the estrogen receptor alpha (ER-alpha) signaling pathway - cell viability counter screen (AID 743074; calls by dose curve; note: nearly all actives have a fitted effect of over 45% in size).
For assay [10], the target named is Estrogen receptor (Homo sapiens) (UniProt P03372). As to the kind of experiment: qHTS assay to identify small molecule agonists of the estrogen receptor alpha (ER-alpha) signaling pathway (AID 743075; calls by dose curve).
Sequence of Estrogen receptor (Homo sapiens) (P03372 whole entry, looked up): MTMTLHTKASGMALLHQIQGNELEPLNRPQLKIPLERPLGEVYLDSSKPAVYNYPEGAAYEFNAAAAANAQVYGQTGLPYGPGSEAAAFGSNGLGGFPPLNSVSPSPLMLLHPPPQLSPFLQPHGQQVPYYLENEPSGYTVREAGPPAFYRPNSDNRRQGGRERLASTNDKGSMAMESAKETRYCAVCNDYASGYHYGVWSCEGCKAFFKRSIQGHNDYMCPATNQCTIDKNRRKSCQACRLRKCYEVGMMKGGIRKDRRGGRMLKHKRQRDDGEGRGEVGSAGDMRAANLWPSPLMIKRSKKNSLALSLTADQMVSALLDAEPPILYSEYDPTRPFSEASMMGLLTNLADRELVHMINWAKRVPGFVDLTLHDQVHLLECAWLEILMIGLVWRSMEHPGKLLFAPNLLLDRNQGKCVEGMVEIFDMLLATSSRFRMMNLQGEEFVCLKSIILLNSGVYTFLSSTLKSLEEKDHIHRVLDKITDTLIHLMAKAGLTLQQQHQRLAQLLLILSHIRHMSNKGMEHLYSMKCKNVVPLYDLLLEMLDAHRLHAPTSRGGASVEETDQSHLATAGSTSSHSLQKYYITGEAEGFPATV
Assay [11] shares this target. As to the kind of experiment: qHTS assay to identify small molecule agonists of the estrogen receptor alpha (ER-alpha) signaling pathway using the BG1 cell line (AID 743079). Note: nearly all actives have a fitted effect of over 20% in size. Note: potency is the fitted concentration of half-maximal effect.
A short description of assay [12]: qHTS assay to identify small molecule antagonists of the estrogen receptor alpha (ER-alpha) signaling pathway using the BG1 cell line (AID 743080; calls by dose curve;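 note: BG1 cells stimulated with 17beta-estradiol alongside compound; series mostly up to about 70 µM; nearly all actives have a fitted effect of over 25% in size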). The essentials: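 After 5 days in phenol-red-free 10% charcoal-stripped FBS medium, BG1-Luc-4E2 cells were seeded, left 24 h at 37 C, co-treated with compounds and 17beta-estradiol for 21.5 h, then assayed for viability and luciferase.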

Another assay concerns the target Aromatase (Homo sapiens) (UniProt P11511). The assay is described as follows: qHTS assay to identify aromatase inhibitors (AID 743083). Note: series mostly up to about 70 µM; nearly all actives have a fitted effect of over 55% in size.
A short description of assay [13]: qHTS assay for identifying genotoxic compounds that show differential cytotoxicity against isogenic chicken DT40 cell lines with known DNA damage response pathways - Rev3 mutant cell line (AID 743014). Note: nearly all actives have a fitted effect of over 55% in size.
Assay [14] concerns the target Androgen receptor (Homo sapiens) (UniProt P10275). As to the kind of experiment: qHTS assay to identify small molecule agonists of the androgen receptor (AR) signaling pathway (AID 743036; active = well fitted activation curve with a large enough effect in the signal ratio in the repeat runs, with a control signal flat, not every such curve was filed as active; the % refers to the signal ratio). The essentials: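 Cell-based FRET reporter assay: HEK293 line with a UAS-beta-lactamase construct, compounds added in DMSO, 16 h exposure at 37C, then 2 h substrate step at room temperature and fluorescence intensity read.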

For assay [15] the target is unchanged. As to the kind of experiment: qHTS assay to identify small molecule agonists of the androgen receptor (AR) signaling pathway using the MDA cell line (AID 743040; note: nearly all actives have a fitted effect of over 20% in size). The essentials:
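Testing was done with the MDA-kb2 AR-luc line, a human breast carcinoma stably transfected with MMTV-luciferase containing AR and GR response elements. Cells were exposed 16 h at 37C before ONE-Glo luminescence detection.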

Assay [16] shares this target. The assay is described as follows: qHTS assay to identify small molecule antagonists of the androgen receptor (AR) signaling pathway using the MDA cell line (AID 743042; note: nearly all actives have a fitted effect of over 55% in size). The essentials: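 MDA-kb2 breast carcinoma cells carrying MMTV-luciferase (AR/GR responsive) were co-treated with compounds and the agonist R1881 for 16 h at 37C. Inhibition read as ONE-Glo luminescence; CellTiter-Fluor fluorescence measured in parallel for cytotoxicity.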

A short description of assay [17]: qHTS assay to identify small molecule antagonists of the thyroid receptor (TR) signaling pathway - cell viability counter screen (AID 743064). Note: nearly all actives have a fitted effect of over 50% in size. The essentials:
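In rat pituitary GH3.TRE-Luc reporter cells co-exposed to compound and 1 nM T3 for 23.5 h, cytotoxicity was assessed with CellTiter-Fluor in the same wells, read by fluorescence.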

Assay [18] can be described thus: qHTS assay to identify small molecule antagonists of the estrogen receptor alpha (ER-alpha) signaling pathway using the BG1 cell line - cell viability counter screen (AID 743081).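 Note: compound given together with 17beta-estradiol as the ER stimulus; series mostly up to about 70 µM; nearly all actives have a fitted effect of over 45% in size.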
The target in assay [19] is Androgen receptor (Homo sapiens) (UniProt P10275). The assay is described as follows: qHTS assay to identify small molecule antagonists of the androgen receptor (AR) signaling pathway (AID 743035; active = well fitted inhibition curve with a large enough effect in the signal ratio in the repeat runs, not every such curve was filed as active; the % refers to the signal ratio). The essentials:
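Quantitative HTS of the Tox21 10K library used HEK293 AR-UAS-bla cells stimulated with R1881 alongside compound for 16 h at 37C, followed by beta-lactamase FRET detection (LiveBLAzer B/G, 2 h, RT).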

Sequence of Androgen receptor (Homo sapiens) (P10275 whole entry, looked up): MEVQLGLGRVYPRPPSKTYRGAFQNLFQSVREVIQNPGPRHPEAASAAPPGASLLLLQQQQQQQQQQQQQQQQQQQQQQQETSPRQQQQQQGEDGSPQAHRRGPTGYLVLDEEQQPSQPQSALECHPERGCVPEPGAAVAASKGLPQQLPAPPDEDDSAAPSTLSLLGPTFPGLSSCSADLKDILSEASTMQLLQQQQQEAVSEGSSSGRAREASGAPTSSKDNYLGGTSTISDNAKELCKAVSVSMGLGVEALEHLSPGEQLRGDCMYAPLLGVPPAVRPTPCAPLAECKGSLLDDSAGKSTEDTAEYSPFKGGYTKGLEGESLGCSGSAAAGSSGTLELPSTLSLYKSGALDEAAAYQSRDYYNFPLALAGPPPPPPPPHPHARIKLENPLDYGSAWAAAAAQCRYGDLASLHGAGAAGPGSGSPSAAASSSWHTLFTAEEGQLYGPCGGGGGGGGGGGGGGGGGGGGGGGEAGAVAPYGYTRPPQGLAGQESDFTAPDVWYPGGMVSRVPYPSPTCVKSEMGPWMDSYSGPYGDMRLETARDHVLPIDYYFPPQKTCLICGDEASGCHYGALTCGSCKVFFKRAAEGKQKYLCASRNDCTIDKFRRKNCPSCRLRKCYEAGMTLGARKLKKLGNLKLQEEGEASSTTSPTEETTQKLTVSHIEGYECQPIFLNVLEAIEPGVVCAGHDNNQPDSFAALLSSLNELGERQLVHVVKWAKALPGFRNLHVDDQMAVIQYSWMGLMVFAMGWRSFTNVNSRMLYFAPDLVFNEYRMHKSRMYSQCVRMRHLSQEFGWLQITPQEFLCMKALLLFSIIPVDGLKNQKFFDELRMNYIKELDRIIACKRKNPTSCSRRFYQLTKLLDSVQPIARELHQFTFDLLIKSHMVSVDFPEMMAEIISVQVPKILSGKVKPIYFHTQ
Sequence of Aromatase (Homo sapiens) (P11511 whole entry, looked up): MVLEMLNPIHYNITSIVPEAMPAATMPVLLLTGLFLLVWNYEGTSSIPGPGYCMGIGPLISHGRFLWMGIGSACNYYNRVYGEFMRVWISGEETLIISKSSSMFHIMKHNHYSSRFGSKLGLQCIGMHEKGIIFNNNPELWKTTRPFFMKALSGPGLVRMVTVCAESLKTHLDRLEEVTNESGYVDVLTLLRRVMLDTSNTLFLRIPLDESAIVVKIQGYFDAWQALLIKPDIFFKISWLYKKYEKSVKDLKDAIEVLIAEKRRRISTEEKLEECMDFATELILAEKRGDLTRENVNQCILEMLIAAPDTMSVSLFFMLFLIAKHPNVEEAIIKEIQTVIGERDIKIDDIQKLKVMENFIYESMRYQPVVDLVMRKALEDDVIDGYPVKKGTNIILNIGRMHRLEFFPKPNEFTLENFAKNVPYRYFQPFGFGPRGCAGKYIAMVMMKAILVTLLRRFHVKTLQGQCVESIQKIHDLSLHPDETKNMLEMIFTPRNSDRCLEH

For `CCCOC(=O)c1ccccc1O`, the Potency result in assay [1], in assay [2], in assay [3], in [4], in assay [5] and in assay [6] was “inactive” each time. Besides, the Potency result in assay [7], in [8], in assay [9], in assay [10], in [11] and in assay [12] was “inactive” throughout. In addition, in the assay with Aromatase (Homo sapiens), the Potency result is “inactive”.

As to `NCCCC[C@H](NC(=O)[C@@H]1CCCN1C(=O)[C@@H]1CSSC[C@H](N)C(=O)N[C@@H](Cc2ccc(O)cc2)C(=O)N[C@@H](Cc2ccccc2)C(=O)N[C@@H](CCC(N)=O)C(=O)N[C@@H](CC(N)=O)C(=O)N1)C(=O)NCC(N)=O`, the Potency entry in [1], in assay [13], in assay [3], in assay [4], in assay [14] and in [15] was “inactive” each time. Further, the Potency result in assay [5], in assay [16], in assay [17], in assay [6], in assay [7] and in assay [8] was “inactive” each time. Moreover, the Potency entry (in assay [9]; in assay [10]; in assay [11]; in assay [12]; in [18]; with Aromatase (Homo sapiens)) was “inactive” in each case.

`CO/N=C(\C(=O)N[C@@H]1C(=O)N2C(C(=O)O)=C(CSc3nc(C)c(CC(=O)O)s3)CS[C@H]12)c1csc(N)n1`: the Potency result in assay [1], in assay [2], in [3], in [5], in assay [17] and in assay [6] was “inactive” each time. The Potency entry in assay [7], in assay [8], in assay [9], in assay [10], in [11] and in assay [12] was “inactive” throughout. Moreover, the Potency entry (in assay [18]; in the assay with Aromatase (Homo sapiens)) was “inactive” throughout.

On to `CN(C/C=C/c1ccccc1)Cc1cccc2ccccc12`, for which the Potency entry in assay [1], in assay [4], in [5], in [7], in assay [8] and in [9] was “inactive” throughout. Also, the Potency result (in [10]; in assay [11]; in assay [12]; in [18]; in the assay with Aromatase (Homo sapiens)) was “inactive” each time. The Potency in [2] and in assay [3] was 26.6 µM (active) each time.

`COc1c(O)cc2c(c1O)[C@@H]1O[C@H](CO)[C@@H](O)[C@H](O)[C@H]1OC2=O`: the Potency result in [1], in [13], in assay [3], in assay [4], in assay [15] and in assay [5] was “inactive” in each case. The Potency result in assay [16], in assay [17], in assay [7], in [8], in [10] and in assay [11] was “inactive” each time. Further, the Potency entry (in assay [12]; in [18]; with Aromatase (Homo sapiens)) was “inactive” each time.

In the case of `CC(C)[C@H](NC(=O)[C@H](CC(=O)O)NC(=O)[C@H](CCCCN)NC(=O)[C@@H](N)CCCN=C(N)N)C(=O)N[C@@H](Cc1ccc(O)cc1)C(=O)O` (H-RKDVY-OH), the Potency result in assay [1], in [2], in assay [3], in [5], in assay [17] and in assay [6] was “inactive” throughout. Further, the Potency entry in assay [7], in assay [8], in assay [9], in [10], in [11] and in [12] was “inactive” in each case. For the same compound, the Potency entry (in [18]; with Aromatase (Homo sapiens)) was “inactive” each time.

Consider `CC(C)CCC[C@@H](C)[C@H]1CC[C@H]2[C@@H]3CC[C@@H]4C[C@H](O)CC[C@]4(C)[C@H]3CC[C@]12C`, for which the Potency result in assay [1], in assay [2], in assay [3], in [4], in assay [5] and in [6] was “inactive” throughout. Also, the Potency result in [7], in [8], in assay [9], in assay [10], in assay [11] and in assay [12] was “inactive” each time. In addition, the Potency entry (in [18]; with Aromatase (Homo sapiens)) was “inactive” throughout.

For `N[C@H](CO)C(=O)O`, the Potency entry in assay [1], in assay [2], in [3], in [4], in assay [5] and in assay [17] was “inactive” each time. The Potency entry (in assay [6]; in assay [7]; in assay [9]; in assay [18]; with Aromatase (Homo sapiens)) was “inactive” throughout.

Take `CCSCC`: the Potency entry in assay [1], in [2], in [3], in assay [5], in assay [17] and in assay [6] was “inactive” in each case. Further, the Potency entry in assay [7], in [8], in assay [9], in assay [10], in assay [11] and in [12] was “inactive” each time. The Potency entry (in [18]; with Aromatase (Homo sapiens)) was “inactive” in each case.

As to `c1ccc(-n2cnnn2)cc1`, the Potency entry in assay [1], in assay [2], in assay [3], in assay [5], in assay [6] and in [7] was “inactive” in each case. Moreover, the Potency result (in assay [9]; in assay [18]; with Aromatase (Homo sapiens)) was “inactive” in each case.

`CCCCCCCCCCCCCCCC(=O)OC[C@H](COP(=O)([O-])OCC[N+](C)(C)C)OC(=O)CCCCCCCCCCCCCCC`: the Potency result in assay [1], in assay [13], in assay [3], in [4], in assay [19] and in assay [14] was “inactive” each time. Also, the Potency result in assay [15], in [5], in assay [16], in assay [17], in assay [6] and in [7] was “inactive” throughout. In addition, the Potency entry in assay [8], in assay [9], in [10], in assay [11], in [12] and in [18] was “inactive” in each case. Besides, in the assay with Aromatase (Homo sapiens), the Potency result was “inactive”.

For the compound `NCCO/C=C/[C@H](N)C(=O)O`, the Potency entry in [1], in [13], in assay [3], in [4], in [5] and in [17] was “inactive” each time. In addition, the Potency entry in assay [6], in assay [7], in assay [8], in assay [9], in [10] and in [12] was “inactive” throughout. Further, the Potency entry (in assay [18]; in the assay with Aromatase (Homo sapiens)) was “inactive” in each case. Besides, the Potency in [11] was 26.6 µM (active).

Consider `Cc1ccc2nc(-c3ccc(N)cc3)sc2c1S(=O)(=O)O`, for which the Potency result in [1], in assay [13], in [4], in assay [5], in assay [16] and in assay [7] was “inactive” throughout. The Potency result (in [8]; in assay [10]; in assay [18]; with Aromatase (Homo sapiens)) was “inactive” each time. Besides, the Potency in [3] is 26.9 µM (active); in assay [11], 7.58 µM (active).

Turning to `O=C(O)[C@H]1CN(C/C=C/P(=O)(O)O)CCN1`, the Potency result in [1], in assay [2], in assay [3], in [4], in [5] and in [6] was “inactive” in each case. Moreover, the Potency entry (in assay [7]; in [9]; in assay [18]; with Aromatase (Homo sapiens)) was “inactive” throughout.

With `CC(=O)Oc1cc(C(F)(F)F)ccc1C(=O)O`, the Potency result in assay [1], in [2], in assay [3], in [4], in assay [5] and in assay [17] was “inactive” throughout. For the same compound, the Potency entry (in assay [6]; in [7]; in [9]; in [18]; with Aromatase (Homo sapiens)) was “inactive” throughout.

As to `O=C1c2ccccc2C(=O)C1c1ccc(F)cc1`, the Potency entry in [1], in [2], in assay [3], in [19], in [14] and in [15] was “inactive” each time. In addition, the Potency result in assay [5], in [16], in assay [17], in assay [6], in assay [7] and in assay [8] was “inactive” in each case. The Potency entry (in assay [10]; in assay [11]; in assay [12]; in [18]; with Aromatase (Homo sapiens)) was “inactive” throughout.
